Tau fibril FP – blocks human tau fibril formation measured by polarization | 0.39% of 280,000 active | Potency, µM (doses to about 57.7 µM), usual class: inhibitors | P10636 | K18 P301L tau heparin fibrillization, Alexa594 FP, 6 h; note: nearly all actives have a fitted effect of over 55% in size
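Compound effects on tau fibrillization are measured by Alexa 594 fluorescence polarization (ex 555, em 632 nm). K18 P301L tau is used at 15 uM with 0.24 uM labeled tracer, and 20 uM heparin induces aggregation over 6 hr at 37 C.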
Tau fibril ThT – tau fibrillization inhibition (ThT binding) | recombinant tau K18 P301L, heparin-induced fibrillization, ThT fluorescence | Potency, µM (series often up to 57.4 µM), most hits filed as inhibitors | 2.1% of 270,000 active | AID 1460; note: nearly all actives have a fitted effect of over 55% in size
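In this qHTS, human K18 P301L tau is incubated with compound and heparin for 6 hr at 37 C, and Thioflavin T fluorescence then reports fibril load.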
FBPA coupling cs – coupling enzyme interference in Giardia aldolase counter-screen; coupling enzyme system counterscreen, AmpLite Red fluorescence; activity change, negative = inhibition, % at 58.2 µM, hits read low; 0.67% of 290,000 active; AID 2472; in the data active = activity change below about -30%
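Coupling enzymes only (glyceraldehyde-3-phosphate) + compound, at 57.5 uM final, 10 min RT; add substrate/coupling/AmpLite Red mix, 20 min RT; fluorescence ex 525/em 598 nm. Actives flag coupling-system interference.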
Tau fluor counter – counter-screen for tau fibril formation inhibitors; tau K18 P301L Alexa594 fluorescence, heparin fibrillization; Potency, µM (doses to about 57.7 µM); 0.93% of 280,000 active; AID 1463; note: nearly all actives have a fitted effect of over 55% in size
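Human tau K18 P301L (15 uM unlabeled, 0.24 uM Alexa 594-labeled) in 100 mM sodium acetate pH 7 with 20 uM heparin, 6 hr at 37 C. ThT 30 uM added, 1 hr ambient; Alexa 594 FP and total fluorescence read at 555/632 nm.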
USP1-UAF1 inh – blocks the human USP1/UAF1 deubiquitinase complex; Potency, µM (series often up to 57.1 µM), usual class: inhibitors; 0.23% of 390,000 active; recombinant USP1/UAF1, Ub-Rhodamine cleavage fluorescence; AID 743255; O94782; note: nearly all actives have a fitted effect of over 60% in size
Target sequence (O94782 whole entry, looked up): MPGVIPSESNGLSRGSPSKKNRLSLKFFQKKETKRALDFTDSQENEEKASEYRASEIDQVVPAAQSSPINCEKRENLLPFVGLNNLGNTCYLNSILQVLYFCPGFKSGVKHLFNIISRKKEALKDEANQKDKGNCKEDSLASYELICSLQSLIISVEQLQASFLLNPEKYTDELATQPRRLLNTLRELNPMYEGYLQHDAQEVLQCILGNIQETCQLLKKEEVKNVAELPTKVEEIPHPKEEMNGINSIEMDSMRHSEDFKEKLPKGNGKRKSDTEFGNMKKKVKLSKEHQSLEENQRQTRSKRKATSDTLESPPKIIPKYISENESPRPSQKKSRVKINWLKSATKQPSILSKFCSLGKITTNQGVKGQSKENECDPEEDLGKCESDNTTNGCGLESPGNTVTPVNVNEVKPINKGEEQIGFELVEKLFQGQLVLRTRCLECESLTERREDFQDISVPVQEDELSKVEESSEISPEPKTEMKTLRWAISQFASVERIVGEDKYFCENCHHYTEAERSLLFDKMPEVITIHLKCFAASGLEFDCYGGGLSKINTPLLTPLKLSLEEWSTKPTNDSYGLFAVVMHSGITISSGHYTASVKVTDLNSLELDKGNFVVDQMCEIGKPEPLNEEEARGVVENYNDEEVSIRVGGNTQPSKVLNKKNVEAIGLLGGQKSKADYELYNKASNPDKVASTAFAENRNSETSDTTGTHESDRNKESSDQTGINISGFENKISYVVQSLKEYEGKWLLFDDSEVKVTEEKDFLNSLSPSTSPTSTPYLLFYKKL
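1 nM enzyme complex + cpd, 15 min RT; start with Ub-Rho 150nM final; kinetic fluorescence ex 480/em 540, 6 reads q60 s. Buffer 50mM HEPES pH 7.8, 0.5mM EDTA, 0.1 mg/ml BSA, 1mM TCEP, 0.01% Tween-20.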
Numbers stand for hits; - = inactive; ? = inconclusive; . = no result shown; ! = not confirmed by another sample; [ ] = remark or other dose. Compounds with a hit are over-represented: about 2.3% of the library has one in this group of screens. Unless noted, calls come from the whole dose curve; as a rule, active = well fitted curve in the direction sought with a large enough effect; inconclusive = small, poorly fitted or top-dose-only effect, or another doubt; inactive = no such curve, though single readings can be large; an effect the other way counts as inactive or inconclusive.

SMILES	Tau fibril FP	Tau fibril ThT	FBPA coupling cs	Tau fluor counter	USP1-UAF1 inh
Cc1ccccc1C(=O)Nc1sc2c(c1C(=O)O)CCC(C(C)(C)C)C2 (centres undefined)	-	20µM	.	?	-
Nc1ncnc2c1ncn2[C@@H]1O[C@H](COP(=O)(O)OP(=O)(O)OP(=O)(O)O)[C@H]2OC3(O[C@H]21)C([N+](=O)[O-])=CC(=[N+]([O-])[O-])C=C3[N+](=O)[O-] (some centres undefined)	-	?	-	-	.
CN1CCN(c2ccc(N)cc2)CC1	?	25µM	-	?	-
C=CCSc1nc2c(c(-c3ccsc3)c1C#N)CN(C)CC2	?	14µM	-	20µM[quencher]	-
Cc1ccc2oc(-c3ccccc3)cc(=O)c2c1	?	?	-	-	.
CC/C(=N\Nc1ccccc1)c1c(O)[nH]c(=O)[nH]c1=O	-	-	-	-	-
CN1C(=O)C(=Cc2ccc(N3CCOCC3)o2)C(=O)N(C)C1=O	-	-	-	-	?
COc1cc2c(cc1OC)-c1c(OC)c(OC)c(OC)c3ccnc(c13)C2=O	-	10µM	-	-	-
O=C1NC(=O)N(Cc2cccs2)C(=O)/C1=C/c1ccc(N2CCOCC2)cc1	-	?	-	-	-
CCOc1ccc(CCNC(=O)c2cc3c(-c4ccc(OC)c(OC)c4)nn(C)c3s2)cc1OCC	-	-	.	?	-
CCOc1ccc(-c2cn3c(n2)sc2cc(C(=O)N4CCCC(C)C4)ccc23)cc1 (centres undefined)	-	?	.	-	-
CC(=O)OC1C[C@@]2(C)C(c3ccoc3)C[C@H]3O[C@@]32[C@@]2(C)C(=O)C(O)=C3C(C)(C)C(=O)C=C[C@]3(C)C12 (some centres undefined)	?	8.9µM	-	-	.
CC1=NN(c2ccccc2)C(=O)C1/C=C1/C(=O)NC(=O)N(c2cc(C)cc(C)c2)C1=O (centres undefined)	-	11µM	-	-	-
O=C1NC(=O)C2(CCCC2)C(=O)N1	.	.	.	.	-
CN1CCC2(CC1)C(C#N)=C(N)NC(S)=C2C#N	?	22µM	-	?	?
COP(=S)(OC)Oc1ccc([N+](=O)[O-])cc1	-	-	-	-	.
O=c1[nH]c2ccccc2c(=O)n1-c1ccc(Cl)cc1Cl	-	-	-	-	-
C[C@@H](N)[C@@H](O)c1ccc(O)c(O)c1	?	4µM	.	?	.
CCN1CCN(c2ccc(N)cc2)CC1	?	25µM	-	?	-
Oc1ccc(/C=N/NP(=S)(c2ccccc2)c2ccccc2)c(O)c1O	?	25µM	-	?	-
O=[N+]([O-])c1cc(-c2ccc([As](=O)(O)O)cc2)ccc1[As](=O)(O)O	-	-	-	-	.
O=c1[nH]c(=S)[nH]c(O)c1N=Nc1ccc(OC(F)F)cc1	-	4µM	-	-	-
COc1cc(CC2(CCc3ccncc3)C(=O)NC(=O)NC2=O)cc(OC)c1OC	-	-	-	-	-
OC[C@@H]1[C@@H](O)[C@H](O)[C@H]2[C@@H](O)CCN21	.	.	-	.	.
O=C(Nc1ccc(Br)cc1)c1ccc(F)c(S(=O)(=O)N2CCCc3ccccc32)c1	16µM	-	.	7.1µM[quencher]	-
SMILES	Tau fibril FP	Tau fibril ThT	FBPA coupling cs	Tau fluor counter	USP1-UAF1 inh
N#CC(=Cc1ccc(O)c(O)c1)C(N)=S	?	?	.	-	.
Oc1ccccc1/C=N/NP(=S)(c1ccccc1)c1ccccc1	?	-	-	?	-
O=[N+]([O-])c1ccc(N2CCCC2)c2ccncc12	-	13µM	-	-	-
O=c1[nH]c(=S)[nH]c(O)c1N=Nc1ccc(-c2ccccc2)cc1[N+](=O)[O-]	-	4µM	-	?	.
COc1ccc(NC(=O)c2cn(CCC#N)nc2-c2ccccc2)cc1	.	.	-	.	-
CCOc1ccc(C(=O)Nc2cc(NC(=O)c3ccco3)ccc2OC)cc1Br	-	?	.	-	-
N#CC(C#N)=Cc1ccc(O)c(O)c1	?	14µM!	-	-	-
O=C1NC(=O)N(Cc2ccc(F)cc2)C(=O)/C1=C\c1ccc(N2CCCC2)cc1	-	25µM	-	-	-
Cc1ccccc1C1CC(=O)Nc2ccc3ccccc3c21 (centres undefined)	-	-	.	-	?
Cc1c2ccncc2c(C)c2c1[nH]c1ccccc12	-	11µM	-30!	?	-
CC/C(=N\Nc1cccc2ccccc12)c1c(O)[nH]c(=O)[nH]c1=O	?	28µM	-	?	-
N#CC(C#N)=NNc1cccc(Cl)c1	?	4.5µM	-	?	.
COC(=O)C(O)C(O)(CCC(C)C)C(=O)OC1C(OC)=CC23CCCN2CCc2cc4c(cc2C13)OCO4 (centres undefined)	-	-	-	-	.
Cn1c(O)c(/C=C2\C=c3ccccc3=NC2=O)c(=O)n(C)c1=O	.	.	-	.	-
CC(C1OC(C)(C)C(O)C1O)C1CC[C@@]2(C)C3=CCC4C(C)(C)C(=O)CC[C@]4(C)C3CC[C@@]12C (some centres undefined)	-	?	-	?	.
O=C1NC(=O)C(=Cc2cc3c(cc2[N+](=O)[O-])OCO3)C(=O)N1	28µM	13µM	-	-	-
CC(=O)O.CC(=O)O.[Cd]	-	?	-	-	.
CC(=O)O[C@@H]1C[C@@]2(C)C(c3ccoc3)C[C@H]3O[C@]32[C@]2(C)C(=O)C(O)=C3C(C)(C)C(=O)C=C[C@]3(C)C12 (some centres undefined)	?	25µM	-	-	.
CC1=NCCc2c1[nH]c1cc(O)ccc21	-	?	-	18µM![quencher]	25µM
COc1ccc(/C=N/N=C(/N)N[N+](=O)[O-])c(OC)c1	?	-	-	-	-
NC(=NCCc1ccc(I)cc1)SCCCc1cnc[nH]1	-	-	-	-	.
COc1ccc(Nc2cc(C)c3cc(NC(=O)c4ccccc4Cl)ccc3n2)cc1	?	4µM	.	8.9µM[quencher]	-
CC(C)(C)c1cc(C=C(C#N)C#N)cc(C(C)(C)C)c1O	?	16µM	.	?	-

Bioassay records: PubChem BioAssay, National Center for Advancing Translational Sciences (NCATS)
